Compounds with a hit are over-represented: about 1.6% of the library has one in this group of screens.
gsp antagonist: antagonizes gsp, the McCune-Albright syndrome mutation | Potency, µM (series often up to 76.9 µM), most hits filed as inhibitors | 340,000 compounds, 0.4% hits | AID 624288 | gsp-mutant cells, cAMP HTRF, 30 min; calls by dose curve; cell line not stated here;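 also: intracellular cAMP measured with PDE inhibitor Ro 20-1724 present during compound exposure; nearly all actives have a fitted effect of over 65% in size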
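HTRF cAMP measurement after 30 min RT detection following 30 min, 37C compound treatment alongside […] (added as 300 uM solution) in G418-selected cells seeded at 2000/well and grown 16–24 h.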
Akt phos inh: inhibitors of Akt phosphorylation; Neuro2A IGF-stimulated pAkt S473 HTRF, 20 min; active compounds read low; 360,000 compounds, 0.32% hits; activity change, % for hits at 50 µM; in the data active = activity change below about -80%; inconclusive = mostly about -51% to -80%
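Single-point screen (50 µM final compound) in Neuro2A cells stimulated 20 min with 6 nM IGF at 37 deg C. After lysis, Ser473-phosphorylated Akt read by HTRF (ex 330 nm, em 615/665 nm) as the 665/615 ratio.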
gsp ag: gsp mutant agonism; 340,000 compounds, 0.13% hits; gsp mutant cells, cAMP HTRF, 30 min; Potency, µM (titrated, usually from 76.9 µM), most hits filed as activators; active = well fitted activation curve with a large enough effect; inconclusive = small, poorly fitted or top-dose-only effect, or another doubt; inactive = no such curve, though single readings can be large or run the other way; cell line not stated here;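 also: phosphodiesterase inhibitor Ro 20-1724 added with compounds to block cAMP breakdown; nearly all actives have a fitted effect of over 60% in size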
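Cells stably selected in G418 were plated at 2000/well, grown 16-24 hr, then given compounds in DMSO with the PDE inhibitor […] (300 uM solution added) for 30 min at 37C; cAMP was read by HTRF.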
Glioma ERSR ind: induces the endoplasmic reticulum stress response in human glioma cells; Potency, µM, hits mostly activators; 420,000 compounds, 0.02% hits; U87-MG GRP78 promoter luciferase reporter, 16 h; active = well fitted activation curve with a large enough effect; inconclusive = small, poorly fitted or top-dose-only effect; inactive = no such curve, though single readings can be large or run the other way; also: series mostly up to about 76 µM; nearly all actives have a fitted effect of over 35% in size
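ERSR induction read as luciferase luminescence (Bright-Glo, 10 min at room temperature) in stably transfected human U87-MG glioma cells exposed to compounds for 16 h, using GRP78 as sensor.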
hERG WT inh: KCNH2 (human, wildtype) channel inhibition | Q12809 | activity change, % at 1.84 µM | U2OS, BacMam KCNH2, thallium flux FluxOr; active compounds read low | 340,000 compounds, 0.37% hits | AID 720551;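 active = maximum activity change below -70%; inconclusive = maximum activity change between -70% and -50%; inactive = maximum activity change above -50%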
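U2OS cells transduced with wild-type KCNH2 virus are loaded with FluxOr dye for 45 min, and thallium flux is measured in kinetic reads before and after stimulation buffer. Rate constants are normalized to DMSO controls.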
KCNH2 3.1 block: KCNH2 3.1 (human) potassium channel inhibition. U2OS KCNH2 3.1, thallium flux FluxOr; active compounds read low. activity change, % (tested at about 1.8 µM). AID 720553. 340,000 compounds, 0.95% hits;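 active = maximum activity change below -70%; inconclusive = maximum activity change from -70% to -50%; inactive = maximum activity change above -50%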;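 also: thallium influx rate constant from kinetic fluorescence after stimulation buffer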
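U2OS cells transduced with KCNH2 3.1 mutant virus (1.77 x 10^8 /mL, 4 h), plated overnight at 37 C, loaded 45 min with FluxOr dye plus Red40 quencher. Thallium flux rate constant from kinetic reads after stimulation buffer, normalised to controls.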
Numbers stand for hits; n = inactive; u = inconclusive; x = no result given; [ ] = dose if it differs, or a comment.

SMILES	gsp antagonist	Akt phos inh	gsp ag	Glioma ERSR ind	hERG WT inh	KCNH2 3.1 block
COc1cccc(CN2CCC3(CCC(CNC(=O)c4ccco4)O3)CC2)c1OC (stereo not given)	x	x	x	n	x	x
CCO[C@@H]1OC(C(=O)NCc2ccccc2)=C[C@H](C2CCCCC2)[C@H]1CCCO	11.2µM	n	n	n	n	n
COCC(=O)Nc1cc(C(=O)N2CCc3ccccc3C2)c2c(c1)nc(-c1ccncc1)n2C	x	x	x	n	x	x
COc1ccc(Nc2c(-c3ccc(C)cc3)nc3cnccn23)cc1	u	n	n	n	n	-85.9
Oc1ccc(N=Nc2ccc3c(c2)OCCO3)c(O)c1	n	n	n	n	-73	n
S=C(NCc1ccccc1)N1CCN(c2ccccc2)CC1	n	n	n	n	n	-73.6
Brc1ccc2c(c1)OCCOCCOc1cc(Br)ccc1OCCOCCOCCO2	50µM	n	n	n	-88	-96
Cc1ccccc1CNC(=O)C(=O)NCCC1CCCCN1S(=O)(=O)c1cccs1 (stereo not given)	n	n	n	n	-144	-166
Cc1cc(NC(=O)CSc2ncn(-c3ccccc3)n2)no1	n[15.4 µM]	-111.6%	n	n	n	n
NC(=S)N/N=C\c1ccc(-c2cccc(Cl)c2Cl)o1	n	-122%	n	n	n	u
O=C(NCC1(N2CCOCC2)CCCCCC1)c1cnn(-c2nccc(-c3ccco3)n2)c1C1CC1	x	x	x	n	x	x
COc1ccc(C[C@H]2CN3C(=NC[C@@H]3C(C)C)N2CCNC(=O)CCC2CCCCC2)cc1	n	n	u	n	n	n
CCOC(=O)CCN1C(=O)[C@H]2[C@H]3[C@H](O)[C@H](O)C/C(=N/O[C@@H]4O[C@@H](COC(C)=O)[C@@H](OC(C)=O)[C@@H](OC(C)=O)[C@H]4OC(C)=O)[C@H]3CC[C@@H]2C1=O	x	x	x	n	x	x
Brc1ccc(C=C2C=c3ccccc3=C2)cc1	x	x	x	n	x	x
CCOC(=O)c1ccc(NC(=S)N(CCCN2CCCC(C)C2)Cc2cccs2)cc1 (stereo not given)	n	n	n	n	-89.2	-80.5
Cc1ccc(C(=O)NCCc2nnc3n2CCN(Cc2ccnc4ccccc24)CC3)c(C)c1	x	x	x	n	x	x
O=[N+]([O-])c1ccc(NC2CCN(Cc3ccccc3)CC2)c([N+](=O)[O-])c1	n	n	n	n	-74.2	-96.5
COc1cc(C(=O)Nc2ccc3c(c2)C(=O)c2ccccc2C3=O)cc(OC)c1OC	n	n	n[15.4 µM]	n	n	n
CC1(CCc2ccccc2)NC(=O)N(Cc2nnc(-c3ccccc3Br)o2)C1=O (stereo not given)	n	-108.0%	n	n	n	n
c1cnc2cc3c(cc2n1)C1CNCC3C1	x	x	x	n	x	x
O=C1NC[C@H](Cc2ccccc2)N(CC2CCN(CCCC3CCCC3)CC2)C1=O	n	n	x	n	-130	-80
CCc1nc2cc(C(=O)N3CCC[C@H]3C(=O)OC)cc(NC(=O)c3ccccc3OC)c2n1C	x	x	x	n	x	x
COc1cc(C(=O)Nc2ccc(S(=O)(=O)Nc3cnc4ccccc4n3)cc2)cc(OC)c1OC	n	n	u	32µM	n	n
Cc1cccc(C)c1NC(=O)CCCSc1nnc(-c2ccco2)o1	n	-111%	n	n	n	n
O=C(Nc1cccc(-c2cccc(Cl)c2)c1)C1CCN(CC2CCOC2)CC1 (stereo not given)	n	n	u	n	n	u
SMILES	gsp antagonist	Akt phos inh	gsp ag	Glioma ERSR ind	hERG WT inh	KCNH2 3.1 block
COc1cc(/C=N/NC(=O)CN2CCCCC2)ccc1OCc1ccc(Br)cc1	n	n	n	n	n	-90
CN=C1C=CC(=C(c2ccc(N(C)C)cc2)c2ccc(N(C)C)cc2)C=C1	x	x	x	n	x	x
C=CCOc1ccccc1CN1CCC(Oc2cc(C(=O)NC3CC3)ccc2OC)CC1	n	n	n	n	-99.4	-76.9
CCN(CC)S(=O)(=O)c1ccc2c(c1)nc(SCC(=O)N(C)C1CCS(=O)(=O)C1)n2CC (stereo not given)	n	n	n[15.4 µM]	n	n	n
O=c1oc2cc(O)ccc2cc1-c1nc2c(s1)CCc1ccccc1-2	n	n	u	n	-157	n
S=C(NCCc1ccccc1)N1CCN(C23CC4CC(CC(C4)C2)C3)CC1	n	n	n[15.4 µM]	n	n	-88
